In the library only some 2.9% were active in any assay of this set; here they are far more common.
PLCb3 inh: inhibitors of human phospholipase C beta3; Purified PLC-beta3, fluorogenic substrate, fluorescence; Q01970; hit rate 0.18% among 370,000; AID 720704; inhibition, % at 12.2 µM; in the data active = inhibition above about 11%;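 note: 0% = median of compound wells on plate and 100% = full blocker control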
PLC-gamma1 inh: inhibitors of human phospholipase C gamma1 | P19174 | purified PLC-gamma1, fluorogenic substrate, fluorescence | inhibition, % at 12.2 µM | hit rate 0.84% among 370,000 | AID 720700; in the data active = inhibition above about 9.5%
ADAM17 inh: ADAM17 inhibition, QFRET primary screen; P78536; recombinant ADAM17, EDANS/DABCYL FRET peptide cleavage; inhibition, % at 6.95 µM; hit rate 0.83% among 370,000; AID 720648;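 active = inhibition above the mean of compounds lying between control limits plus 3 SD, set per campaign, cut at about 8.5% in these data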;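 note: 0% = DMSO-only wells as the low control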
proKLK7 act: activates the human kallikrein-7 zymogen; purified proKLK7, EDANS-DABCYL substrate fluorescence; 100% is mature enzyme control, 0% vehicle; activation, % at 7 µM; hit rate 0.9% among 370,000;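 active = activation above the mean of all tested compounds plus 3 SD, computed per campaign excluding outliers beyond control limits, cut at about 13% in these data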
Target sequence (P49862 whole entry, looked up): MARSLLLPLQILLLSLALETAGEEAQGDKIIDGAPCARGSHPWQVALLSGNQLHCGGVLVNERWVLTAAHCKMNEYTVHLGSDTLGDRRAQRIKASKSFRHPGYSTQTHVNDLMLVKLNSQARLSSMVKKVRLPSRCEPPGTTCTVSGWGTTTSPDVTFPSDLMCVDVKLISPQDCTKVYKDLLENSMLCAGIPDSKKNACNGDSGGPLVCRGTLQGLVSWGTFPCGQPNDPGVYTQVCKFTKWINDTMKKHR
ADAM10 inh: inhibitors of human ADAM10; recombinant ADAM10, EDANS/DABCYL FRET peptide cleavage, 3 h; O14672; inhibition, % at 7 µM; AID 720582; hit rate 0.62% among 370,000;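 active = inhibition above a per-campaign cutoff equal to the mean of compounds falling between control-based bounds plus 3 SD, cut at about 20% in these data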;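 note: 0% = DMSO wells while the 100% control is not disclosed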
ADAM10 ctr: inhibits human ADAM10 in ADAM17 exosite counter-screen; shares compounds with ADAM17 inh; AID 743256; hit rate 47% among 2,900; inhibition, % at 6.95 µM; recombinant ADAM10, EDANS/DABCYL FRET peptide cleavage, 3 h;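 active = mean inhibition over the triplicate runs exceeds the activity threshold set in the earlier primary screen, cut at about 20% in these data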;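 note: 0% = DMSO wells and 100% = marimastat wells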
ADAM17 confirm: human ADAM17 inhibition, confirmation; recombinant ADAM17, EDANS/DABCYL QFRET peptide cleavage; shares compounds with ADAM17 inh; hit rate 65% among 2,900; inhibition, % at 6.95 µM;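 active = mean inhibition across replicates above the hit cutoff set in the primary screen, cut at about 8.5% in these data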;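 note: 0% = DMSO wells and 100% = marimastat wells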
Active calls of the source: *; i = inactive; / = no result shown.

SMILES | PLCb3 inh | PLC-gamma1 inh | ADAM17 inh | proKLK7 act | ADAM10 inh | ADAM10 ctr | ADAM17 confirm
COc1cc(C(C)=O)ccc1OCc1cc(C(=O)N(C)CCC2CCCCO2)no1 (stereo unspecified) | -8 | -1 | 0 | 0 | -6 | / | /
O=C(Nc1ccc2c(c1)OCO2)c1cc(-c2cccc(O)c2)on1 | -35 | -14 | -3 | 1 | -4 | / | /
Cc1cc(C)nc(NS(=O)(=O)c2ccc(NC(=O)c3ccccc3[N+](=O)[O-])cc2)n1 | -7 | 1 | -3 | 0 | -4 | / | /
O=C1Nc2ccccc2C12OCC(COc1ccc(Cl)cc1)O2 (stereo unspecified) | -6 | -1 | 11* | 0 | 16 | 8 | 6
COc1ccc(-c2n[nH]c(C)c2-c2ccc(Cl)cc2)c(O)c1OC | -1 | 2 | 11* | 0 | 10 | 22* | 8
COc1ccc(NC(=O)c2cc(-c3cc(Cl)ccc3C)n[nH]2)c(OC)c1 | -4 | -1 | 9.9* | -1 | 16 | 23* | 11*
CCOc1ccc(-c2c(C(=O)N/N=C/C3CC=CCC3)nnn2-c2nonc2N)cc1 (stereo unspecified) | -6 | 1 | 9.6* | 0 | 7 | 4 | 7
Cc1c(C(=O)OCCOc2ccccc2)[nH]c2c1C(=O)CCC2 | 0 | 0 | -1 | 1 | -4 | / | /
COC(=O)c1ccc(CCc2cc(O)c(Br)cc2O)cc1 | -15 | -6 | 8.9* | 2 | 0 | -2 | -1
c1ccc(C(c2nnnn2C2CCCC2)N2CCN(c3ccccc3)CC2)cc1 (stereo unspecified) | 2 | 2 | 0 | 1 | 6 | / | /
Cc1cc(C)n(CCc2nc(-c3ccc(C(C)(C)C)cc3)cs2)n1 | 5 | 9 | 12* | 0 | 19 | 14 | 11*
COc1ccc2ccccc2c1C=Nn1c(-c2n[nH]c3c2CCC3)n[nH]c1=S | 0 | 3 | 10* | -1 | 11 | 0 | 3
COc1ccc(C(CNC(=O)c2cccc(N(C)C)c2)N2CCCC2)cc1 (stereo unspecified) | -115 | -86 | 9.4* | 1 | 2 | -41 | -3
C=CC[C@H](CC(=O)N(CCO)Cc1ccccc1)C(=O)NC[C@@H](OC(=O)[C@@H](CC=C)Cc1ccc(F)cc1)c1ccccc1 | 0 | 1 | 3 | 0 | 11 | / | /
O=S(=O)(Nc1ccc(-c2nc3cccnc3s2)cc1)c1ccc(Cl)s1 | -395 | -323 | i | 0 | i | / | /
CCOC(=O)c1cc2c(ccc3ccccc32)oc1=O | i | i | i | 0 | i | / | /
NS(=O)(=O)c1cccc(NC(=O)COC(=O)CCSc2ccccc2)c1 | 2 | 1 | -2 | 0 | 0 | / | /
CCSc1nc(-c2ccco2)ccc1C#N | -40 | -27 | 14* | -1 | -17 | -392 | -76
CCN(CC)c1ccc(N=Nc2nn(C)c(C)c2[N+](=O)[O-])cc1 | 4 | 9 | 5 | 0 | 8 | / | /
O=C(NCc1cccc(C(F)(F)F)c1)c1cccc(S(=O)(=O)NCc2ccccc2)c1 | -1 | 5 | 12* | 0 | 18 | 24* | 11*
CCC(=O)Nc1cccc(C2=NOC3(C2)C[C@@H](C(N)=O)N(C(=O)c2ccccc2C(=O)c2ccccc2)C3)c1 (stereo partly specified) | -1 | 1 | -5 | 0 | -11 | / | /
COCCNC(=O)c1cc2c(=O)n3cccc(C)c3nc2n1C | -207 | -183 | -56 | 7 | -316 | / | /
COc1cc(NC(=O)C/C(C)=N/NC(=O)Cc2ccccc2)c(OC)cc1Cl | 1 | 7 | 11* | -1 | 7 | 13 | 11*
CC(C)CN(C(=O)COC(=O)CCC(=O)c1ccc(F)cc1)c1c(N)n(Cc2ccccc2)c(=O)[nH]c1=O | -5 | 3 | 13* | 0 | 6 | 3 | 4
